Several values for one entry are separate records, joined by “and”; a condition that tells them apart may be missing. Equal values may be shown once. Records with an inconclusive call do not appear. A structure can be active in one record and inactive in another. Activity calls are given as the source filed them. Unless noted, calls come from the whole dose curve.
Assays:
[1] = Nuclear factor erythroid 2-related factor 2/antioxidant responsive element (Nrf2/ARE) small molecule agonists: qHTS cell viability counter screen in human keratinocytes (AID 1919968; active = well fitted curve in the direction sought with a large enough effect in the repeat runs; an effect the other way counts as inactive or inconclusive; note: nearly all actives have a fitted effect of over 55% in size)
Summary of the method: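 Cells of the KeratinoSens line were plated at 1,500 per well and left for 5 h before compound transfer from DMSO stocks. After a 23 h incubation (37 C, 5% CO2), CellTiter-Fluor was added. Signal was taken as fluorescence intensity 1 h later.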

[2] = Nuclear factor erythroid 2-related factor 2/antioxidant responsive element (Nrf2/ARE) small molecule agonists: luciferase reporter gene qHTS assay in human keratinocytes (AID 1919969); note: nearly all actives have a fitted effect of over 35% in size; note: potency is the fitted concentration of half-maximal effect
[3] = target: Gonadotropin-releasing hormone receptor (Homo sapiens) (UniProt P30968); experiment: Human gonadotropin-releasing hormone receptor (GnRHR) small molecule agonists, calcium flux assay in GnRHR-HEK293 cells (AID 1920063); note: nearly all actives have a fitted effect of over 35% in size
Sequence of Gonadotropin-releasing hormone receptor (Homo sapiens) (P30968 whole entry, looked up): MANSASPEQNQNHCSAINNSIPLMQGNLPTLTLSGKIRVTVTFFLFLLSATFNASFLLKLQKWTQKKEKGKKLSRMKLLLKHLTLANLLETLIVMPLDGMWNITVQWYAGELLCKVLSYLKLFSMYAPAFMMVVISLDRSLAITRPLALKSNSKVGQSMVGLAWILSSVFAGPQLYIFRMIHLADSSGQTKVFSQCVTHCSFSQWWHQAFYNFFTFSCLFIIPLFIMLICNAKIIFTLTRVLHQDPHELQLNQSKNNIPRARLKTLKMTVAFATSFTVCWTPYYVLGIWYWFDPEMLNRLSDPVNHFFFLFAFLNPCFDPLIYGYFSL
Summary of the method: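 Compounds dissolved in DMSO are pin-transferred onto dye-loaded GnRHR-HEK293 cells, which were seeded 18 h before at 37 C/5% CO2. Calcium signal is read as fluorescence intensity at 1 s intervals for 3 min.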

[4] = target: KiSS-1 receptor (Homo sapiens) (UniProt Q969F8); experiment: Human kisspeptin (KISS1R) small molecule agonists, calcium flux assay in KISS1R-HEK293 cells (AID 1920064; active = well fitted curve in the direction sought with a large enough effect in the repeat runs; an effect the other way counts as inactive or inconclusive)
Sequence of KiSS-1 receptor (Homo sapiens) (Q969F8 whole entry, looked up): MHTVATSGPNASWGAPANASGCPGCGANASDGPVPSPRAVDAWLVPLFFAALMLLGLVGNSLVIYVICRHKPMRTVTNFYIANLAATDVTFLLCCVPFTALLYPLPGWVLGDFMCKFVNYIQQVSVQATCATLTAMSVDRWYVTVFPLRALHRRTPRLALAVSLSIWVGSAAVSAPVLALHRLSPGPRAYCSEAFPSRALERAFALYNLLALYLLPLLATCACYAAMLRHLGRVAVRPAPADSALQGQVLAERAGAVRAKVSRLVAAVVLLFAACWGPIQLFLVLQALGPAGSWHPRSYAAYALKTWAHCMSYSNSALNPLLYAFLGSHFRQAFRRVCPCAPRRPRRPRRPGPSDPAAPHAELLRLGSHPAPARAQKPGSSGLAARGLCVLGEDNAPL
Summary of the method: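 Cell line: HEK293, stable human KISS1R. Dye loading 1 h at 37 C after 18 h culture. Read: kinetic fluorescence, 480/540 nm, 3 min at 1 s intervals.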

[5] = G protein-coupled receptor (GPCR) small molecule agonists, calcium flux assay: HEK293 wild type cell line counter screen (AID 1920065)
Summary of the method: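 Tox21 10K compounds, 15 concentrations each in triplicate, pin-transferred in DMSO onto dye-loaded cells; kinetic read at 480/540 nm for 3 min, 1 s intervals.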

[6] = p53 small molecule agonists, cell-based qHTS assay with human liver microsomes (AID 1963577)
Summary of the method: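 Cells carrying a p53-responsive bla reporter were rested 5 h (37 C, 5% CO2) before compound transfer. Human liver microsomes plus NADPH, 0.5 mg/mL final apiece, supplied metabolism during the 16 h 37 C exposure.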

[7] = p53 small molecule agonists, cell-based qHTS assay with rat liver microsomes (AID 1963578)
Summary of the method: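 Fluorescence from a beta-lactamase reporter under a p53 response element was measured after cells had been incubated 16 h at 37 C with test compound and rat liver microsomes plus NADPH (0.5 mg/mL final each).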

[8] = p53 small molecule agonists, cell-based qHTS assay with human liver microsomes: qHTS cell viability counter screen (AID 1963579); note: nearly all actives have a fitted effect of over 45% in size
Summary of the method: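 Seed p53RE-bla cells at 4,000 per well; incubate 5 h at 37 C; add compound, human liver microsomes and NADPH; incubate 16 h at 37 C; add CellTiter-Glo; after 30 min at room temperature, read luminescence.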

[9] = p53 small molecule agonists, cell-based qHTS assay with rat liver microsomes: qHTS cell viability counter screen (AID 1963580); note: nearly all actives have a fitted effect of over 45% in size
Summary of the method: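 Rat liver microsome (0.5 mg/mL final) and NADPH (0.5 mg/mL final) co-incubation with compounds for 16 h at 37 C on HCT-116 p53RE-bla cells; cytotoxicity taken from intracellular ATP luminescence.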

[10] = p53 small molecule agonists, cell-based qHTS assay: qHTS cell viability counter screen (AID 1963581); note: nearly all actives have a fitted effect of over 45% in size
Summary of the method: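 ATP content measured by luminescence in HCT-116 p53RE-bla cells treated 16 h at 37 C, same wells as the reporter screen.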

[11] = p53 small molecule agonists, cell-based qHTS assay (AID 1963582; active = well fitted activation curve with a large enough effect in the signal ratio in the repeat runs, not every such curve was filed as active; the % refers to the signal ratio)
Summary of the method: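 16 h compound exposure (37 C) of p53 response element–bla cells, preceded by 5 h recovery at 37 C/5% CO2; read-out via LiveBLAzer B/G FRET substrate, 2 h RT, fluorescence intensity.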

[12] = target: 5-hydroxytryptamine receptor 2A (Homo sapiens) (UniProt P28223); experiment: 5-hydroxytryptamine receptor 2A (HTR2A) small molecule antagonists, cell-based qHTS assay (AID 1963586); note: nearly all actives have a fitted effect of over 45% in size
Sequence of 5-hydroxytryptamine receptor 2A (Homo sapiens) (P28223 whole entry, looked up): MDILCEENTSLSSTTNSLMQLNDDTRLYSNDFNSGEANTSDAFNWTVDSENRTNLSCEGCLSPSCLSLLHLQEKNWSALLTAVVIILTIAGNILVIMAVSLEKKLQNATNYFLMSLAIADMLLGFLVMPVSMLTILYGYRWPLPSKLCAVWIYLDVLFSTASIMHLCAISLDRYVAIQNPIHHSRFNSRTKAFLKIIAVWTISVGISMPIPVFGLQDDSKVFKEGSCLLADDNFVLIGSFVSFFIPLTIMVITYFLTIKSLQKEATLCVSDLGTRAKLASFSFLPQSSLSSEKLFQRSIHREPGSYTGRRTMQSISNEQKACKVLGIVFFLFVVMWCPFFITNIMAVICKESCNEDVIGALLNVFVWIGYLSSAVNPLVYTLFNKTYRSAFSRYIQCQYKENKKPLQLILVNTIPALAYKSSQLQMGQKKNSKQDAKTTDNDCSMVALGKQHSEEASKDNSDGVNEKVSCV
Summary of the method: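 CHO cells stably expressing human HTR2A were plated for 18 h at 37 C, then loaded with calcium dye for 1 h. Compounds were preincubated 5 min at room temperature before DOI (4 nM solution) was added. Kinetic fluorescence was read for 3 min.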

[13] = target: 5-hydroxytryptamine receptor 2A (Homo sapiens) (UniProt P28223); experiment: 5-hydroxytryptamine receptor 2A (HTR2A) small molecule agonists, cell-based qHTS assay (AID 1963587); note: nearly all actives have a fitted effect of over 30% in size; note: potency is the fitted concentration of half-maximal effect
Summary of the method: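 Kinetic calcium-flux fluorescence (2 min, 1 sec intervals) after compound addition in agonist mode. HTR2A-CHO cells were cultured 18 h, then dye-loaded 1 h at 37 C.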

[14] = target: Muscarinic acetylcholine receptor M1 (Homo sapiens) (UniProt P11229); experiment: Cholinergic receptor muscarinic 1 (CHRM1) small molecule antagonists, cell-based qHTS assay (AID 1963588); note: nearly all actives have a fitted effect of over 40% in size
Sequence of Muscarinic acetylcholine receptor M1 (Homo sapiens) (P11229 whole entry, looked up): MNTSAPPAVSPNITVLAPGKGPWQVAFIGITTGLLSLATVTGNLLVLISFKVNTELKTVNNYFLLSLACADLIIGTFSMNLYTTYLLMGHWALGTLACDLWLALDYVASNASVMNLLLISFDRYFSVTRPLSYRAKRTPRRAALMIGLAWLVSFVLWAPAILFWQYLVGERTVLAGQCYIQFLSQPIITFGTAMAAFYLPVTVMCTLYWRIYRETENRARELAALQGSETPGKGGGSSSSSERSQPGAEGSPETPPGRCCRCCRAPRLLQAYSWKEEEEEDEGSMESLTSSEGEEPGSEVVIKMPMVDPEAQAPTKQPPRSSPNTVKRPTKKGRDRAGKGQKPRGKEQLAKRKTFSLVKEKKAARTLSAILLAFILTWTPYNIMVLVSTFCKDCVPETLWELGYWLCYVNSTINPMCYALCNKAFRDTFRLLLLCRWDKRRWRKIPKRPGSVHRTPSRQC
Summary of the method: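 Compounds were tested at 15 concentrations in three independent runs. Dye-loaded CHRM1-CHO cells were exposed 5 min at room temperature before stimulation by acetylcholine added at 50nM. Intracellular calcium was read kinetically on FDSS for 3 min.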

[15] = target: Muscarinic acetylcholine receptor M1 (Homo sapiens) (UniProt P11229); experiment: Cholinergic receptor muscarinic 1 (CHRM1) small molecule agonists, cell-based qHTS assay (AID 1963589); note: nearly all actives have a fitted effect of over 35% in size
Summary of the method: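 Homogeneous fluorescence calcium flux, agonist mode. Human M1-expressing CHO cells; compound dosed at 15 concentrations, three independent runs; signal sampled every 1 sec.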

[16] = cAMP Responsive Elements (CRE) small molecule agonists, cell-based qHTS assay (AID 1963590)
Summary of the method: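 HEK 293T cells stably bearing CRE-bla were plated at 2,000 cells per well and rested 18 h. Compounds, positive controls or DMSO were added for 3 h at 37 C. LiveBLAzer B/G substrate was then loaded for 2 h at room temperature.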

[17] = cAMP Responsive Elements (CRE) small molecule antagonists, cell-based qHTS assay (AID 1963591; active = well fitted inhibition curve with a large enough effect in the signal ratio in the repeat runs, not every such curve was filed as active; the % refers to the signal ratio)
Summary of the method: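 First, CRE-bla HEK293T cells settled 18 h at 37 C. Next, compound and 0.25 uM final NKH477 were applied for 3 h. Last, LiveBLAzer B/G substrate was loaded for 2 h at room temperature.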

[18] = target: Beta-2 adrenergic receptor (Homo sapiens) (UniProt P07550); experiment: Adrenergic beta2 receptor (ADRB2) small molecule antagonists, cell-based qHTS assay (AID 1963592); note: series mostly up to about 92 µM; nearly all actives have a fitted effect of over 50% in size
Sequence of Beta-2 adrenergic receptor (Homo sapiens) (P07550 whole entry, looked up): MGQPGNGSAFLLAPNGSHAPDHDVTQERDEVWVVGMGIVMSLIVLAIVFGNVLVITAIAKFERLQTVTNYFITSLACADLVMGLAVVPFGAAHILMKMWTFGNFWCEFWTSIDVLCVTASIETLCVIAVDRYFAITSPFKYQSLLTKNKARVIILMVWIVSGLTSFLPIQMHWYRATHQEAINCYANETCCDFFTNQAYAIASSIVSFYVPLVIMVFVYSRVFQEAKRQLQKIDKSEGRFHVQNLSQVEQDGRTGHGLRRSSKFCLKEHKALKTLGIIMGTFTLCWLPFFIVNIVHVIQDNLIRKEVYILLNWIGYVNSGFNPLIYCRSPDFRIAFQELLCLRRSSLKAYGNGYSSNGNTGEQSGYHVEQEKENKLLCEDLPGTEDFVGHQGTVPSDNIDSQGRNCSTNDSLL
Summary of the method: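 Assay format: CHO-ADRB2 cells, 18-20hr seeding at 37C/5% CO2, then compound plus 1nM isoproterenol agonist mix for 0.5hr RT. Homogeneous time-resolved fluorescence cAMP detection after 1hr, expressed as 665/615 nm ratio.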

[19] = target: D(2) dopamine receptor (Homo sapiens) (UniProt P14416); experiment: Dopamine D2 receptor (DRD2) small molecule agonists, cell-based qHTS assay (AID 1963594); note: nearly all actives have a fitted effect of over 35% in size
Sequence of D(2) dopamine receptor (Homo sapiens) (P14416 whole entry, looked up): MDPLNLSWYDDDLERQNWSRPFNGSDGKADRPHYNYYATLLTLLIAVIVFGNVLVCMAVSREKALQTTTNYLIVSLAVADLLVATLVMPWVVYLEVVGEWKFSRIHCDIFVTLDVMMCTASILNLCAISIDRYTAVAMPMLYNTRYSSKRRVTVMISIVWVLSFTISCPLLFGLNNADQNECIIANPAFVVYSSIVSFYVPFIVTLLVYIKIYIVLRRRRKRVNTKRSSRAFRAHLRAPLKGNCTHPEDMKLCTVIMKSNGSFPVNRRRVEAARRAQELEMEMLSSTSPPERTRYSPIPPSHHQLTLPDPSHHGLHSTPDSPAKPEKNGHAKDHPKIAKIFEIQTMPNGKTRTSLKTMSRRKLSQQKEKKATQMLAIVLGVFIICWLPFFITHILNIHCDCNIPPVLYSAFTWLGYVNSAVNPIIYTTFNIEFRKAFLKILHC
Summary of the method: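 cAMP accumulation in DRD2-HEK293 cells measured by HTRF after 1 h detection; compounds added 10 min before NKH477 (200nM […]) forskolin-analogue stimulation, 30 min at room temperature, with Ro20-1724 present at 0.1 mM final.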

[20] = target: D(2) dopamine receptor (Homo sapiens) (UniProt P14416); experiment: Dopamine D2 receptor (DRD2) small molecule antagonists, cell-based qHTS assay (AID 1963595; active = well fitted inhibition curve with a large enough effect in the signal ratio in the repeat runs, with a control signal flat; the % refers to the signal ratio)
Summary of the method: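 Readout: HTRF cAMP, cAMP-d2 competing with cellular cAMP for anti-cAMP cryptate, read after 1 h. Cells: DRD2-HEK293. Conditions: 0.1 mM Ro20-1724, 12 nM quinpirole, 200 nM NKH477, 30 min RT.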

Measured: Potency

COc1cc(/C=C/C(=O)O[C@H]2CC[C@]34C[C@]35CC[C@]3(C)[C@@H]([C@H](C)CCC=C(C)C)CC[C@@]3(C)[C@@H]5CC[C@H]4C2(C)C)ccc1O
inactive: all assays above

CC(=O)/C=C/C1C(C)=CCC(C)C1(C)C (stereo not drawn)
inactive: all assays above

O=C(O)C(S)C(S)C(=O)O (stereo not drawn)
inactive: all assays above

CCC(C)(C)C
not listed: [18] | [20]
inactive: all other assays above

Cc1ccc(C(C)(C)O)cc1
not listed: [18]
inactive: all other assays above

COc1ccc(C(=O)c2cccc(O)c2)c(OC)c1
not listed: [18]
inactive: all other assays above

CC(=O)OCC1=C(C(=O)O)N2C(=O)[C@@H](NC(=O)Cc3cccs3)[C@H]2SC1
not listed: [18] | [19] | [20]
inactive: all other assays above

NCCc1ccc(O)c(O)c1
inactive and 6.01 µM (active): [13]
not listed: [19]
inactive: all other assays above

CCOCCOC(=O)/C=C/c1ccc(OC)cc1
not listed: [18]
inactive: all other assays above

COC(=O)c1ccccc1C
not listed: [17]
inactive: all other assays above

CC/C=C\CCOC(=O)CCCCC
not listed: [19]
inactive: all other assays above

C[Si](C)O[Si](C)C
not listed: [17] | [20]
inactive: all other assays above

CCCC[C@H]1CN(CC2CCOCC2)C(=O)OC12CCN(C1(C)CCN(C(=O)c3c(C)ncnc3C)CC1)CC2
not listed: [18]
inactive: all other assays above

CC(=O)OCCCc1ccccc1
not listed: [18] | [19]
inactive: all other assays above

c1ccc2c(c1)CCc1ccccc1N2
active: [2] 61.4 µM
not listed: [18]
inactive: all other assays above

From PubChem BioAssay (Tox21)
